Measured values: PubChem BioAssay (NCATS)
Inconclusive results are not listed. The source made the active and inactive calls. Calls follow the shape of the dose curve; as a rule, active = well fitted inhibition curve with a large enough effect; inconclusive = small, poorly fitted or top-dose-only effect; inactive = no such curve, though single readings can be large or run the other way.

Test: qHTS Screen of the MIPE 4.0 Collection Against Ewings Sarcoma (TC71) (AID 1259253); also: nearly all actives have a fitted effect of over 40% in size
Conditions: TC71 Ewing sarcoma viability, CellTiter-Glo, 48 h; series mostly up to 45.8 µM
From the text: There is a large unmet medical need for treatments for Ewing sarcoma, a pediatric sarcoma. We sought to identify compounds that inhibited Ewing sarcoma cells in vitro with the goal to then test promising drugs in two drug combinations in vitro to look for synergistic drug combinations. Promising combinations would then proceed to additional validation, including in vivo testing.
Using the NCATS developed oncology compound library called the Mechanism of Interrogation Plate (MIPE), four Ewing sarcoma cell lines were evaluated (TC32, TC71, RDES, EW8). Compounds, in a 12-point titration series, were incubated with cells for 48 hours and the read out was cell viability (CellTiter-Glo from Promega). These initial experiments were used to select appropriate concentrations of each single agent for subsequent two-drug matrix combinations such that the concentrations in the matrices would span both activity and non-activity.
Cells, in the log phase of growth, were seeded in 5 uL of RPMI plus 5% FBS, […] L-glutamine, 100 U/ml penicillin and 100 ug/ml streptomycin into 1536-well solid-bottom white tissue culture treated Greiner Bio One Plates (789173-F) using a MultiDrop Combi (Thermofisher Scientific) dispenser and a small sterile cassette. One column was media alone to be used as a :"no cells" control. The plates were then covered with sterilized stainless steel gasketed lids from Kalypsys. After allowing cells to attach for 4 hours, 23 nL of test compound or control (negative control DMSO and positive control 9.2 uM Bortezomib-final) were added from a 1536-well polypropylene compound source plate to each well using a 1536 head pin tool from Kalypsys. Cells were then incubated for 48 hours at 37C, 95% relative humidity and 5% CO2. After 48 hours, plates were removed from the incubator and 3 uL of CellTiter-Glo (Promega) was added using an Aurora Flying Reagent Dispenser Bioraptor. Plates were incubated at room temperature for 10 minutes prior to reading the luminescence on the Viewlux (PerkinElmer). The relative luciferase units are used to calculate the percent activity using the activity of DMSO in the cells and no cells columns for normalization of no inhibition and full inhibition respectively.
Potency is read from the fitted curve at half-maximal effect.

With Cc1cccc(C)c1NC(=O)CN1CCCC1=O as the compound, how does the Potency read?
The Potency was “inactive”.

For C=C(C)[C@H]1Cc2c(ccc3c2O[C@@H]2COc4cc(OC)c(OC)cc4[C@@H]2C3=O)O1, which Potency is on record?
Its Potency is 4.69 µM (active).

With COc1ccc(C(=O)c2c(C)n(CCN3CCOCC3)c3ccccc23)cc1 as the compound, how does the Potency read?
The Potency was “inactive”.

Which Potency does the source give for COc1ccc(C(CN(C)C)C2(O)CCCCC2)cc1 (stereo not drawn) here?
The Potency was “inactive”.

For O=C1CC[C@@]2(O)[C@H]3Cc4ccc(O)c5c4[C@@]2(CCN3CC2CC2)[C@H]1O5, which Potency is on record?
Its Potency is “inactive”.

Which Potency does the source give for C[C@@H]1[C@@H](CC(C[C@H]2O[C@@H]3O[C@]4(C)CC[C@@H]5[C@H](C)CC[C@@H]([C@H]2C)[C@@]35OO4)C[S+](=O)([O-])c2ccc(COC(=O)N(C)C)cc2)O[C@@H]2O[C@]3(C)CC[C@H]4[C@H](C)CC[C@@H]1[C@@]24OO3 (stereo partly drawn) here?
The Potency was 0.332 µM (active).

Which Potency does the source give for CN1CCN(C(=O)O[C@H]2c3nccnc3C(=O)N2c2ccc(Cl)cn2)CC1 here?
Its Potency is “inactive”.

For CNCC(O)c1ccc(O)cc1 (stereo not drawn), which Potency is on record?
Its Potency is “inactive”.

For Fc1ccc(C(OCCN2CCN(CCCc3ccccc3)CC2)c2ccc(F)cc2)cc1, which Potency is on record?
The Potency was 18.7 µM (active).

With Cc1cc(SCc2sc(-c3ccc(C(F)(F)F)c(F)c3)nc2C)ccc1OCC(=O)O as the compound, how does the Potency read?
Its Potency is 23.5 µM (active).

With N[C@@H](Cc1ccc(N(CCCl)CCCl)cc1)C(=O)O as the compound, how does the Potency read?
The Potency was 9.35 µM (active).

With CCCC(C)(COC(N)=O)COC(=O)NC(C)C (stereo not drawn) as the compound, how does the Potency read?
Its Potency is “inactive”.

With CN(C)CCN(C)CCc1ccc(Cl)c(Cl)c1 as the compound, how does the Potency read?
Its Potency is “inactive”.

With C#CCN(C)[C@H](C)Cc1ccccc1 as the compound, how does the Potency read?
The Potency was “inactive”.

For C[C@@H]1[C@@H](C(=O)C[C@H]2O[C@@H]3O[C@]4(C)CC[C@@H]5[C@H](C)CC[C@@H]([C@H]2C)[C@@]35OO4)O[C@@H]2O[C@]3(C)CC[C@H]4[C@H](C)CC[C@@H]1[C@@]24OO3, which Potency is on record?
The Potency was 4.69 µM (active).

With Cn1cc(C2=C(c3cn(C4CCN(Cc5ccccn5)CC4)c4ccccc34)C(=O)NC2=O)c2ccccc21 as the compound, how does the Potency read?
The Potency was 6.62 µM (active).

Which Potency does the source give for O=c1[nH]c2ccccc2n1CCCN1CCC(n2c(=O)[nH]c3cc(Cl)ccc32)CC1 here?
The Potency was “inactive”.

Which Potency does the source give for CN(C)[C@@H]1C(=O)C(C(N)=O)=C(O)[C@@]2(O)C(=O)C3=C(O)c4c(O)cccc4[C@@](C)(O)[C@H]3C[C@@H]12 here?
The Potency was 3.72 µM (active).

With C[C@@H]1O[C@@H](O[C@H]2C[C@@H](O)[C@]3(CO)[C@H]4[C@H](O)C[C@]5(C)[C@@H](C6=CC(=O)OC6)CC[C@]5(O)[C@@H]4CC[C@]3(O)C2)[C@H](O)[C@H](O)[C@H]1O as the compound, how does the Potency read?
Its Potency is 0.0418 µM (active).

Which Potency does the source give for COC[C@@H](NC(C)=O)C(=O)NCc1ccccc1 here?
The Potency was “inactive”.

For CC(O)(CS(=O)(=O)c1ccc(F)cc1)C(=O)Nc1ccc(C#N)c(C(F)(F)F)c1 (stereo not drawn), which Potency is on record?
The Potency was 2.35 µM (active).

For Cc1sc2c(c1C)C(c1ccc(Cl)cc1)=N[C@@H](CC(=O)OC(C)(C)C)c1nnc(C)n1-2, which Potency is on record?
Its Potency is 1.48 µM (active).

Which Potency does the source give for COC1(CS(=O)c2ccccc2)CCN(CCc2c[nH]c3ccc(F)cc23)CC1 (stereo not drawn) here?
The Potency was 5.9 µM (active).
